# Reference: PubChem BioAssay (EPA / NIEHS)
# Active and inactive are the calls of the source. The calls were made as follows: active = hit-call score of the fitted dose curve at least 0.9, where 1 is the maximum; inactive = score below 0.9.
# Experiment: ATG_BRE_CIS: Attagene CIS-FACTORIAL HepG2 Assay for human Bone Morphogenetic Protein (BMP) Response Element (BRE) (AID 2282933)
# Details: HepG2 BMP response element reporter, Attagene transcription factor profiling; actives raise or lower the signal
# Procedure: ATG_CIS is a cell-based, multiplexed-readout assay that uses HepG2, a human liver cell line, with measurements taken at 24 hours after chemical dosing in a 24-well plate.ATG_BRE_CIS is one of 52 assay component(s) measured or calculated from the ATG_CIS assay. It is designed to make measurements of mRNA induction, a form of inducible reporter, as detected with fluorescence intensity signals by Reverse transcription polymerase chain reaction (RT-PCR) and Capillary electrophoresis technology.Data from the assay component ATG_BRE_CIS was analyzed into 1 assay endpoint. This assay endpoint, ATG_BRE_CIS, was analyzed with bidirectional fitting relative to DMSO as the negative control and baseline of activity. Using a type of inducible reporter, measures of mRNA for gain or loss-of-signal activity can be used to understand the reporter gene at the transcription factor-level as they relate to the gene SMAD1. Furthermore, this assay endpoint can be referred to as a primary readout, because this assay has produced multiple assay endpoints where this one serves a reporter gene function. To generalize the intended target to other relatable targets, this assay endpoint is annotated to the dna binding intended target family, where the subfamily is Smad protein.
# Human liver HepG2 cells are transiently transfected with multiple reporter transcription units (MRTUs) in 6-well plates using FuGene 6 reagent (Roche; 3 ml FuGene/1 mg DNA). The MRTU constructs are regulated by a cis-regulating element (promoter). […] A major difference between the CIS and TRANS system is that in CIS activities of endogenous TFs are measured, whereas the TRANS assay evaluates changes in activities of exogenous, chimeric NR-Gal4 proteins. […] At the end of 24 hour incubation, total RNA was isolated using TriZol reagent (Invitrogen). The isolated RNA is then reverse-transcribed using oligo(dT) primer and Mo-MLV reverse transcriptase (Invitrogen) with DNAse I (Ambion) treatment for 30 min. The one-tenth of the produced cDNA was amplified by PCR using Taq DNA polymerase (Invitrogen) and two reporter sequence-specific primers. The PCR products were fluorescently labeled by primer extension with 6-arboxyfluorescein (6-FAM) 5'-labeled reporter sequence-specific primer (2 min at 95 C, 20 s at 68 C and 10 min at 72 C) and these products were digested with 5U of HpaI (New England Biolabs) for 2h at 37 C. The fragments were purified using Qiaquick PCR columns (Qiagen), analyzed on an ABI 3130xL genetic analyzer (Applied Biosystems) with peak positions identified by using a set of X-rhodamine (ROX)-labeled MapMarker1000 molecular weight standards (BioVentures). The raw capillary electrophoresis data was processed using Attagraph software (Attagene).
Structure (SMILES),outcome,AC50
O=C1C=CC(=O)C=C1,inactive,
C[N+](=O)[O-],inactive,
CCC1CCC(=O)O1 (stereo not given),inactive,
O=C(CCl)c1ccccc1,inactive,
O=C(O)c1cc[c]([Hg][Cl])cc1,inactive,
O=[N+]([O-])C=Cc1ccccc1,,44.2 µM (active)
O=C(NCNC(=O)NC1C(=O)NC(=O)N1CO)NC1C(=O)NC(=O)N1CO (stereo not given),inactive,
O=P1(NCCCl)OCCCN1CCCl (stereo not given),inactive,
C=CC(=O)OCC(CC)CCCC (stereo not given),inactive,
COCC(=O)N(c1c(C)cccc1C)N1CCOC1=O,inactive,
CC(Cc1ccc(C(C)(C)C)cc1)CN1C[C@@H](C)O[C@@H](C)C1 (stereo not given in full),,50.3 µM (active)
c1ccc(Nc2ccc3ccccc3c2)cc1,inactive,
CC[N+](=O)[O-],inactive,
CCOP(=O)(OCC)OCC,inactive,
Nc1ccc(-c2ccc(N)c(N)c2)cc1N,inactive,
CCNCC,inactive,
O=S(=O)(O)OOS(=O)(=O)O,inactive,
Cc1ccccc1CCl,inactive,
CNC(=N[N+](=O)[O-])NCC1CCOC1 (stereo not given),inactive,
CCC(C)c1cc([N+](=O)[O-])cc([N+](=O)[O-])c1OC(=O)C=C(C)C (stereo not given),,8.06 µM (active)

Structure (SMILES),outcome,AC50
CC(C)CCCCCCCOC(=O)c1ccccc1C(=O)OCCCCCCCC(C)C,inactive,
CN(C)C(=O)C(c1ccccc1)c1ccccc1,inactive,
CC1(C)[C@H](C(=O)O[C@H](C#N)c2cccc(Oc3ccccc3)c2)[C@@H]1C=C(Br)Br,inactive,
CC1(C)CC(=O)CC(C)(C)N1[O],inactive,
O=[N+]([O-])O.O=[N+]([O-])O.[Cd],inactive,
N#CCCCl,inactive,
CNC(=O)Oc1cc(C)c(SC)c(C)c1,inactive,
[N-]=[N+]=CC(=O)OC[C@H](N)C(=O)O,inactive,
CCc1cc(C)cc(CC)c1-c1c(OC(=O)C(C)(C)C)n2n(c1=O)CCOCC2,inactive,
O=[N+]([O-])c1cc(C(F)(F)F)c(Cl)c([N+](=O)[O-])c1Cl,inactive,
CC(=O)c1cc2c(cc1C)C(C)(C)C(C)CC2(C)C (stereo not given),,26.5 µM (active)
O=[N+]([O-])c1ccc(Cl)cc1,inactive,
CCN(CC)C(=S)S,inactive,
C[N+](C)(C)CC(=O)O,inactive,
CC(O)CN(CC(C)O)CC(C)O (stereo not given),inactive,
Nc1ccc([N+](=O)[O-])cc1N,inactive,
O=S(=O)(O)O,inactive,
COC(=O)c1ccccc1S(=O)(=O)NC(=O)Nc1nc(C)cc(C)n1,inactive,
c1ccc2c(c1)CCCC2,inactive,
ClCC(Cl)Cl,inactive,
